Measurements from PubChem BioAssay AID1159580 (chemical genetic matrix, 2015).
Where “and” joins values, the source holds several entries; their conditions need not be identical. Identical values can stand only once. About 2,000 (36%) of roughly 5,500 compounds were called active. Roughly 18% stayed inconclusive and do not appear here. No stated cut-off is given here; in the data, active means normalized growth mostly below about 0.91 (no sharp cut-off); inconclusive means no clear call, values can overlap the other calls; inactive means mostly above about 0.92. The list shows a part of the results.

Assay: chemical genetic growth profiling, strain panel (AID 1159580);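 further: tested at 20 µM; growth read once vehicle control cultures reached saturation at 30 °C; 1 = growth at the plate median or of vehicle wells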
Conditions: growth OD

Measured: normalized growth

OCCN1CCN(CCCN2c3ccccc3Sc3ccc(Cl)cc32)CC1
inactive: S. cerevisiae deletion strains, locus YJR075W, strain HOC1, stronger effect = lower value 1 | S. cerevisiae deletion strains, locus YKL009W, strain mrt4, stronger effect = lower value 0.982 | S. cerevisiae deletion strains, locus YKL068W, stronger effect = lower value 0.999 | S. cerevisiae deletion strains, locus YKL085W, strain MDH1 (second series), stronger effect = lower value 1 | S. cerevisiae deletion strains, locus YKL085W, strain MDH1, stronger effect = lower value 1 | S. cerevisiae deletion strains, locus YKL160W, strain elf1, stronger effect = lower value 0.996 | S. cerevisiae deletion strains, locus YKL190W, strain CNB1, stronger effect = lower value 1.01 | S. cerevisiae deletion strains, locus YKR001C, strain vps1, stronger effect = lower value 1.03 | S. cerevisiae deletion strains, locus YKR026C, strain gcn3, stronger effect = lower value 1 | S. cerevisiae deletion strains, locus YKR091W, strain srl3, stronger effect = lower value 1 | S. cerevisiae deletion strains, locus YLL001W, strain dnm1, stronger effect = lower value 1.01 | S. cerevisiae deletion strains, locus YLL026W, stronger effect = lower value 0.999 | S. cerevisiae deletion strains, locus YLL041C, strain sdh2, stronger effect = lower value 1 | S. cerevisiae deletion strains, locus YLR027C, strain aat2, stronger effect = lower value 1 | S. cerevisiae deletion strains, locus YLR039C, strain RIC1, stronger effect = lower value 1.24 | S. cerevisiae deletion strains, locus YLR058C, strain SHM2, stronger effect = lower value 1.01 | S. cerevisiae deletion strains, locus YLR102C, strain apc9, stronger effect = lower value 0.991 | S. cerevisiae deletion strains, locus YLR113W, strain HOG1, stronger effect = lower value 0.98 | S. cerevisiae deletion strains, locus YLR221C, strain rsa3, stronger effect = lower value 1 | S. cerevisiae deletion strains, locus YLR258W, strain gsy2, stronger effect = lower value 1 | S. cerevisiae deletion strains, locus YLR262C, strain YPT6 (second series), stronger effect = lower value 1.06 | S. cerevisiae deletion strains, locus YLR262C, strain YPT6, stronger effect = lower value 1.32 | S. cerevisiae deletion strains, locus YLR268W, strain sec22, stronger effect = lower value 0.935 | S. cerevisiae deletion strains, locus YLR320W, strain mms22, stronger effect = lower value 0.964 | S. cerevisiae deletion strains, locus YLR330W, strain CHS5, stronger effect = lower value 1.01 | S. cerevisiae deletion strains, locus YLR342W, strain FKS1 (second series), stronger effect = lower value 0.958 | S. cerevisiae deletion strains, locus YLR342W, strain FKS1, stronger effect = lower value 0.994 | S. cerevisiae deletion strains, locus YLR357W, strain rsc2, stronger effect = lower value 0.983 | S. cerevisiae deletion strains, locus YLR370C, strain arc18, stronger effect = lower value 1 | S. cerevisiae deletion strains, locus YLR371W, strain rom2, stronger effect = lower value 0.992 | S. cerevisiae deletion strains, locus YLR384C, strain iki3, stronger effect = lower value 1 | S. cerevisiae deletion strains, locus YLR418C, strain cdc73, stronger effect = lower value 0.894 | S. cerevisiae deletion strains, locus YML016C, strain PPZ1, stronger effect = lower value 1.02 | S. cerevisiae deletion strains, locus YML032C, strain rad52, stronger effect = lower value 0.961 | S. cerevisiae deletion strains, locus YML120C, strain ndi1, stronger effect = lower value 1 | S. cerevisiae deletion strains, locus YML124C, strain tub3, stronger effect = lower value 0.991 | S. cerevisiae deletion strains, locus YMR058W, strain fet3, stronger effect = lower value 0.995 | S. cerevisiae deletion strains, locus YMR078C, strain ctf18, stronger effect = lower value 0.986 | S. cerevisiae deletion strains, locus YMR125W, strain sto1, stronger effect = lower value 1.01 | S. cerevisiae deletion strains, locus YMR129W, stronger effect = lower value 1 | S. cerevisiae deletion strains, locus YMR205C, strain PFK2, stronger effect = lower value 0.977 | S. cerevisiae deletion strains, locus YMR223W, strain ubp8, stronger effect = lower value 0.984 | S. cerevisiae deletion strains, locus YMR231W, strain pep5, stronger effect = lower value 1 | S. cerevisiae deletion strains, locus YMR263W, strain SAP30, stronger effect = lower value 1 | S. cerevisiae deletion strains, locus YMR307W, strain GAS1, stronger effect = lower value 1.1 | S. cerevisiae deletion strains, locus YNL067W, strain RPL9B, stronger effect = lower value 0.989 | S. cerevisiae deletion strains, locus YNL071W, strain lat1, stronger effect = lower value 1.01 | S. cerevisiae deletion strains, locus YNL128W, strain TEP1, stronger effect = lower value 1 | S. cerevisiae deletion strains, locus YNL153C, strain GIM3, stronger effect = lower value 0.983 and 0.891 | S. cerevisiae deletion strains, locus YNL175C, strain NOP13, stronger effect = lower value 1.03 | S. cerevisiae deletion strains, locus YNL183C, strain NPR1, stronger effect = lower value 0.947 | S. cerevisiae deletion strains, locus YNL197C, strain WHI3, stronger effect = lower value 1.02 | S. cerevisiae deletion strains, locus YNL209W, strain ssb2, stronger effect = lower value 0.997 | S. cerevisiae deletion strains, locus YNL224C, strain SQS1, stronger effect = lower value 1.02 | S. cerevisiae deletion strains, locus YNL233W, strain BNI4, stronger effect = lower value 0.986 | S. cerevisiae deletion strains, locus YNL248C, strain rpa49, stronger effect = lower value 0.998 | S. cerevisiae deletion strains, locus YNL250W, strain rad50, stronger effect = lower value 0.985 | S. cerevisiae deletion strains, locus YNL271C, strain bni1, stronger effect = lower value 0.996 | S. cerevisiae deletion strains, locus YNL298W, strain CLA4, stronger effect = lower value 0.976 | S. cerevisiae deletion strains, locus YNL307C, strain MCK1, stronger effect = lower value 0.973 | S. cerevisiae deletion strains, locus YNL322C, strain KRE1 (second series), stronger effect = lower value 1 | S. cerevisiae deletion strains, locus YNL322C, strain KRE1, stronger effect = lower value 1.01 | S. cerevisiae deletion strains, locus YNR049C, strain mso1, stronger effect = lower value 1.01 | S. cerevisiae deletion strains, locus YNR052C, strain pop2, stronger effect = lower value 1 | S. cerevisiae deletion strains, locus YOL006C, strain TOP1, stronger effect = lower value 1.01 | S. cerevisiae deletion strains, locus YOL012C, strain htz1 0.889 | S. cerevisiae deletion strains, locus YOL147C, strain pex11, stronger effect = lower value 0.992 | S. cerevisiae deletion strains, locus YOR001W, strain rrp6, stronger effect = lower value 0.976 | S. cerevisiae deletion strains, locus YOR061W, strain CKA2, stronger effect = lower value 1.02 | S. cerevisiae deletion strains, locus YOR069W, strain VPS5, stronger effect = lower value 1.01 | S. cerevisiae deletion strains, locus YOR070C, strain gyp1, stronger effect = lower value 0.994 | S. cerevisiae deletion strains, locus YOR080W, strain dia2, stronger effect = lower value 1 | S. cerevisiae deletion strains, locus YOR083W, strain WHI5 (second series), stronger effect = lower value 0.973 | S. cerevisiae deletion strains, locus YOR083W, strain WHI5, stronger effect = lower value 0.991 | S. cerevisiae deletion strains, locus YOR106W, strain vam3, stronger effect = lower value 0.962 | S. cerevisiae deletion strains, locus YOR136W, strain idh2, stronger effect = lower value 0.998 | S. cerevisiae deletion strains, locus YOR144C, strain elg1, stronger effect = lower value 1 | S. cerevisiae deletion strains, locus YOR184W, strain ser1, stronger effect = lower value 0.985 | S. cerevisiae deletion strains, locus YOR231W, strain MKK1, stronger effect = lower value 0.997 | S. cerevisiae deletion strains, locus YOR265W, strain rbl2, stronger effect = lower value 0.998 | S. cerevisiae deletion strains, locus YOR270C, strain vph1, stronger effect = lower value 1.04 | S. cerevisiae deletion strains, locus YOR290C, strain snf2, stronger effect = lower value 0.968 | S. cerevisiae deletion strains, locus YOR316C, strain cot1, stronger effect = lower value 0.994 | S. cerevisiae deletion strains, locus YPL051W, strain arl3, stronger effect = lower value 0.975 | S. cerevisiae deletion strains, locus YPL055C, strain LGE1, stronger effect = lower value 0.99 | S. cerevisiae deletion strains, locus YPL078C, strain atp4, stronger effect = lower value 1 | S. cerevisiae deletion strains, locus YPL106C, strain sse1, stronger effect = lower value 1.03 | S. cerevisiae deletion strains, locus YPL240C, strain hsp82, stronger effect = lower value 0.995 | S. cerevisiae deletion strains, locus YPL241C, strain CIN2, stronger effect = lower value 1.02 | S. cerevisiae deletion strains, locus YPL256C, strain CLN2, stronger effect = lower value 1.01 | S. cerevisiae deletion strains, locus YPR119W, strain clb2, stronger effect = lower value 0.991 | S. cerevisiae deletion strains, locus YPR141C, strain kar3, stronger effect = lower value 0.996 | S. cerevisiae deletion strains, locus YPR163C, strain tif3, stronger effect = lower value 0.987 | S. cerevisiae deletion strains, locus YPR167C, strain met16, stronger effect = lower value 1 | S. cerevisiae deletion strains, strain wtn01, stronger effect = lower value 0.951 | S. cerevisiae strains, strain wild type, stronger effect = lower value 1.01
